Screening data: PubChem BioAssay, Johns Hopkins Ion Channel Center
A selection: hits, their analogues and other compounds. The true share with any hit is near 1.6%.
KCNQ2 inh – blocks the rat KCNQ2 potassium channel | O88943 | CHO-K1 KCNQ2, FluxOR thallium flux, 20 min; stronger effect = lower value | B-score at 10 µM | 310,000 tested, 1.1% active | AID 2156;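 active = fluorescence ratio B-score at most minus 3 library SDs, with starting brightness B-score within 2 library SDs, cut at about -5.5 in these data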
KCNQ2 enhance – potentiators of rat KCNQ2 potassium channel. B-score at 10 µM. 310,000 tested, 0.54% active. O88943. CHO-K1 KCNQ2, FluxOR thallium flux fluorescence; stronger effect = higher value;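 active = fluorescence ratio B-score at least 3 SD of library B-scores, with initial fluorescence B-score within 3 of them, cut at about 5.3 in these data; same plate scores as AID 2156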;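 note: B-score of peak minus minimum over baseline fluorescence ratio after K+ and Tl+ stimulus; positive B-score means potentiation of KCNQ2 with more thallium influx and brighter signal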
Kir21 conf inh – confirmation of mouse Kir2.1 potassium channel inhibitors; shares compounds with KCNQ2 enhance; Kir2.1-expressing cells, FluxOR thallium flux fluorescence; stronger effect = lower value; Tl flux remaining, % of negative control (stronger effect = lower value), % at 10 µM; 2,300 tested, 41% active; AID 2032;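 active = Primary-screen hit whose thallium flux fell at least 3 control SD below untreated wells in both duplicates, with normal baseline fluorescence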;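 note: 0% = blank wells without stimulus and 100% = stimulated no-compound controls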
Target sequence (P35561 whole entry, looked up): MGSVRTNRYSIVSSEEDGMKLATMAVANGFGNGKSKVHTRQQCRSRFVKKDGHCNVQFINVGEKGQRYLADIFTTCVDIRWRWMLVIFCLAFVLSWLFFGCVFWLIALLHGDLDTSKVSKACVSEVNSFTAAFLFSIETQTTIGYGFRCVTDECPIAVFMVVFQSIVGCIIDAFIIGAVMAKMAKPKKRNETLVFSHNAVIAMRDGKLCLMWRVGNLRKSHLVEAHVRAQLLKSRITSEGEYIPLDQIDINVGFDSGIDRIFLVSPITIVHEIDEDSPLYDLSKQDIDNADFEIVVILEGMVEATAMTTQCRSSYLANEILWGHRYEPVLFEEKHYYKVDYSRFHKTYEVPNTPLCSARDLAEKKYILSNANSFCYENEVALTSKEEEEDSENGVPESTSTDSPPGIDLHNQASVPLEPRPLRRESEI
HEK293 Tl flux – parental HEK293 activity in Kir2.1 inhibitor counter-screen | shares compounds with KCNQ2 enhance | parental HEK293 cells, FluxOR thallium flux fluorescence; 0% = unstimulated blank wells | FluxOR signal as % of negative control (100 = no effect), % at 10 µM | 2,300 tested, 19% active;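 active = dye signal at least 3 control SD above or below untreated wells in both duplicates, raw fluorescence within 3, either direction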;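 note: percent is based on the flux ratio of peak minus minimum fluorescence over baseline F0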
CHO-K1 Tl ctr – parental CHO-K1 activity in KCNQ2 potentiator counter-screen; AID 2282; 1,200 tested, 43% active; activity increase over 3SD of controls, % at 10 µM; shares compounds with KCNQ2 enhance; parental CHO-K1 cells, FluxOR thallium flux fluorescence; zero = vehicle mean+3SD, 100% = vehicle-minus-blank window;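 active = signal rise of at least 3 SD above the untreated control mean, in both duplicate wells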;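 note: counter screen of KCNQ2 potentiator hits so any rise reflects channel-independent effects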
KCNQ1 pot spec – tests whether KCNQ2 potentiators also act on human KCNQ1; activation over 3SD threshold, % at 10 µM; 1,200 tested, 28% active; shares compounds with KCNQ2 enhance; CHO KCNQ1 stable, FluxOR thallium flux fluorescence; beyond 3SD, as % of vehicle-control signal;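 active = fluorescence ratio rise of at least 3 SD of vehicle wells above their mean, in both replicate wells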;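 note: 0% = vehicle mean plus 3 SD and 100% = vehicle minus unstimulated blank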
KCNQ2 pot confirm – confirmation of rat KCNQ2 potassium channel potentiators. potentiation, less the hit threshold, % at 10 µM. 1,200 tested, 68% active. CHO-KCNQ2 cells, FluxOR thallium flux fluorescence. shares compounds with KCNQ2 enhance. AID 2287;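 active = fluorescence ratio rising 3 SD or more over the vehicle control mean in both replicates, plus primary screen hit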;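 note: peak minus minimum thallium fluorescence divided by baseline after K/Tl stimulus; 0% = vehicle mean plus 3 SD and 100% = vehicle minus unstimulated blank difference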
Kir2-1 sel – selectivity of KCNQ2 potentiators: effect on mouse Kir2.1; 1,200 tested, 2% active; HEK293 Kir2.1, FluxOR thallium flux fluorescence; AID 2345; shares compounds with KCNQ2 enhance; activity over 3SD threshold, % at 10 µM;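 active = fluorescence ratio rise of at least 3 SD above the vehicle-control mean, seen in both replicates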;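 note: 0% = vehicle mean plus 3 SD and 100% = vehicle minus no-stimulus blank window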
KCNQ2 W236L pot – KCNQ2 potentiators acting on retigabine-insensitive rat KCNQ2 W236L mutant; 940 tested, 10% active; shares compounds with KCNQ2 enhance; AID 2558; CHO KCNQ2-W236L, automated patch clamp current; current increase over 3SD of negative controls (%), stronger effect = higher value, % at 25 µM;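 active = current increase at least 3 SD of the untreated controls above them in both duplicate recordings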
The depositor's hits bear a star; i = inactive; · = not tested or not shown.

SMILES | KCNQ2 inh | KCNQ2 enhance | Kir21 conf inh | HEK293 Tl flux | others
O=C(NCCN1CCOCC1)c1ccccc1N1C(=O)[C@@H]2Cc3c([nH]c4ccccc34)C(c3ccccc3)N2C1=O (stereo partly specified) | i | · | · | ·
Cc1ccc(Cl)cc1NC(=O)COC(=O)CC1CC2CCC1C2 (stereo unspecified) | i | · | · | ·
CS(=O)(=O)c1ccc2nc(NC(=O)c3ccco3)sc2c1 | i | 0.64 | · | ·
CC(=O)C(Cc1ccccc1)NC(=O)CN1CCc2ccccc2C1 (stereo unspecified) | i | · | · | ·
Cc1cccc(N2CCN(c3ccc4cc(S(=O)(=O)N5CCCCC5)ccc4n3)CC2)c1C | i | 0.52 | · | ·
Cn1cc(SCC(=O)N2CCCc3ccccc32)c2ccccc21 | i | · | 52%* | i
COc1ccc(-c2cc(CC3(C(=O)O)CCN(C(=O)OC(C)(C)C)CC3)on2)c(OC)c1 | i | · | · | ·
COc1ccccc1NC(=O)NNC(=O)c1ccc2ccccc2c1O | i | · | · | ·
CCN(c1ccccc1)S(=O)(=O)c1ccc(NC(=O)c2nc(S(C)(=O)=O)ncc2Cl)cc1 | i | 9* | i | 74%* | CHO-K1 Tl ctr=-11;KCNQ1 pot spec=-59;KCNQ2 pot confirm=-3;Kir2-1 sel=-54;KCNQ2 W236L pot=i
CCCN(Cc1ccccc1)C(=S)NC(=O)c1ccccc1[N+](=O)[O-] | i | 13* | i | 450%* | CHO-K1 Tl ctr=5.8*;KCNQ1 pot spec=-22;KCNQ2 pot confirm=60*;Kir2-1 sel=-17;KCNQ2 W236L pot=i
CCCc1cc(=O)[nH]c(SCC(=O)c2cc(C)n(CCOC)c2C)n1 | i | 0.18 | · | ·
O=C(NCC1CCCN1S(=O)(=O)c1cccs1)c1ccccc1F (stereo unspecified) | i | · | · | ·
O=C(Nc1cccc(N=Cc2cc(Br)cc(Br)c2O)c1)c1ccco1 | i | 9.3* | i | i | CHO-K1 Tl ctr=56*;KCNQ1 pot spec=49*;KCNQ2 pot confirm=15*;Kir2-1 sel=-36;KCNQ2 W236L pot=i
Cc1occc1C(=O)Nc1cccc(Cl)c1Cl | i | 0.31 | · | ·
CCn1c(CC(=O)Nc2ccc(F)cc2)nnc1SCC(=O)Nc1nnc(C)s1 | i | 0.13 | · | ·
COc1ccc(N2CCN(C(=O)COC(=O)c3ccco3)CC2)cc1 | i | 0.73 | · | ·
Cc1oc2c(c1C(=O)O)C(=O)c1ccccc1C2=O | i | 0.13 | · | ·
COc1ccccc1C(=O)NNC(=S)NC(=O)c1cccs1 | i | · | · | ·
CCCCOC(=S)NC(=O)c1sc2ccccc2c1Cl | i | 17* | i | 446%* | CHO-K1 Tl ctr=-3;KCNQ1 pot spec=47*;KCNQ2 pot confirm=83*;Kir2-1 sel=-15;KCNQ2 W236L pot=i
CC1=NN(C(=O)c2ccc(Cn3nc(C)c([N+](=O)[O-])c3C)cc2)C(O)(C(F)(F)F)C1 (stereo unspecified) | i | 2.4 | · | ·
O=C(Nc1cccc2ccccc12)N1N=CCC1c1ccccc1 (stereo unspecified) | i | · | · | ·
O=C(Nc1nnc(-c2ccc3c(c2)CCCC3)o1)c1ccc(Cl)cc1Cl | i | 8.9* | i | 255%* | CHO-K1 Tl ctr=-12;KCNQ1 pot spec=69*;KCNQ2 pot confirm=15*;Kir2-1 sel=-31;KCNQ2 W236L pot=i
O=C(CSc1nnnn1-c1cccc2c1CCCC2)N1CCCCC1 | i | 6.2* | 70%* | i | CHO-K1 Tl ctr=69*;KCNQ1 pot spec=-20;KCNQ2 pot confirm=-7;Kir2-1 sel=-66
COc1ccc(NC(=O)C2CC3CCC2C3)c(OC)c1 (stereo unspecified) | i | 9.8* | i | i | CHO-K1 Tl ctr=69*;KCNQ1 pot spec=58*;KCNQ2 pot confirm=61*;Kir2-1 sel=-18;KCNQ2 W236L pot=i
Cc1ccc(Cl)c(OCCN2CCc3ccccc3C2)c1 | i | · | · | ·
SMILES | KCNQ2 inh | KCNQ2 enhance | Kir21 conf inh | HEK293 Tl flux | others
CCN1CCN(CCNC(=O)CSCc2nc(-c3ccc(OC)c(OC)c3)oc2C)CC1 | i | 10* | i | i | CHO-K1 Tl ctr=22*;KCNQ1 pot spec=-15;KCNQ2 pot confirm=-21;Kir2-1 sel=-30
O=C(Nc1ccc(F)cc1)c1ccc(CSc2ccc(Cl)cc2)o1 | i | 7.2* | i | i | CHO-K1 Tl ctr=2.2*;KCNQ1 pot spec=90*;KCNQ2 pot confirm=-9;Kir2-1 sel=-44;KCNQ2 W236L pot=i
O=C1CC(N2CCN(Cc3ccccc3)CC2)C(=O)N1CCc1ccccc1 (stereo unspecified) | i | 0.92 | · | ·
CC(C)c1nc(SCC(=O)c2ccc(F)cc2)c2ccccc2n1 | i | 11* | i | i | CHO-K1 Tl ctr=-9;KCNQ1 pot spec=-4;KCNQ2 pot confirm=36*;Kir2-1 sel=-40;KCNQ2 W236L pot=i
Nc1nonc1-n1nnc(C(=O)N/N=C/c2ccco2)c1CSc1ccccc1 | i | 0.55 | · | ·
O=C1CC(N2CCN(Cc3ccc(Cl)cc3)CC2)C(=O)N1CCc1ccccc1 (stereo unspecified) | i | 5.8* | i | i | CHO-K1 Tl ctr=-9;KCNQ1 pot spec=-22;KCNQ2 pot confirm=22*;Kir2-1 sel=-53;KCNQ2 W236L pot=i
CC(C)CN(C(=O)COc1ccc(Br)cc1C=O)C1CCS(=O)(=O)C1 (stereo unspecified) | i | · | · | ·
Cn1c(-c2ccc3c(c2)OCO3)cnc1NCc1ccccc1Cl | i | 0.69 | · | ·
COc1ccc(OCC(=O)NC(=S)Nc2ccc(S(=O)(=O)Nc3cc(C)on3)cc2)cc1 | i | · | · | ·
CC(C(=O)N1c2ccc(F)cc2CCC1C)N1C(=O)c2ccccc2C1=O (stereo unspecified) | i | 7.6* | i | 123%* | CHO-K1 Tl ctr=103*;KCNQ1 pot spec=-9;KCNQ2 pot confirm=-12;Kir2-1 sel=-32
CCOC(=O)c1c(NC(=O)c2ccccc2N(C)S(=O)(=O)c2ccccc2)sc2c1CCCC2 | i | · | · | ·
COc1ccc(CNCc2cccc(Oc3ccccc3)c2)cc1 | i | 2.1 | 10%* | i
Cc1cc(C)nc(Nc2ccc(Cl)cc2C)n1 | i | · | · | ·
COc1ccc(-n2c(-c3ccc(Br)cc3)c[n+]3c2SC(C)C3)cc1 (stereo unspecified) | i | 0.02 | · | ·
Cn1c(CSc2ccccc2)c(C#N)c2ccccc21 | i | 0.32 | · | ·
CCCCCCCn1c2c(c(=N)c3c1CCC3)CCCC2 | i | 1.9 | 28%* | i
CC(CNC(=O)CCn1ccc2cc(S(=O)(=O)N3CCCC3)ccc21)c1ccccc1 (stereo unspecified) | i | 0.76 | · | ·
Cc1ccc(C(CCNC(C)c2cccs2)c2ccco2)cc1 (stereo unspecified) | i | · | 36%* | i
Cc1ccc(C(=O)NCc2ccncc2)cc1S(=O)(=O)Nc1cccc(C)c1C | i | · | · | ·
COc1ccc(NS(=O)(=O)c2ccc3oc(=O)c4[nH]c(=O)c(=O)n(C)c4c3c2)cc1 | i | · | · | ·
COc1cccc(NC(=O)C(=O)NCCCN2CCCC2=O)c1 | i | 0.4 | · | ·
CN(C)CCNC(=O)/C(=C/c1ccc(-c2ccc(Cl)cc2)o1)NC(=O)c1ccccc1 | i | · | · | ·
CC(NC(=O)c1cccs1)c1ccc(Cl)cc1 (stereo unspecified) | i | · | · | ·
CC1CCC(C(=O)NC(C(=O)NCCc2ccc(S(N)(=O)=O)cc2)C(C)C)CC1 (stereo unspecified) | i | · | · | ·
Cc1cc(C(=O)NCc2cccc(Cl)c2)c2ccccc2n1 | i | · | · | ·
SMILES | KCNQ2 inh | KCNQ2 enhance | Kir21 conf inh | HEK293 Tl flux | others
Cc1ccccc1OCc1nc2ccccc2c(=O)n1/N=C/c1cn[nH]c1-c1ccccc1 | i | · | · | ·
COc1ccccc1C(C(=O)NCc1ccccc1)N(C(=O)c1csnn1)C1CC1 (stereo unspecified) | i | · | · | ·
O=C(Nc1ccc(Br)cc1)c1cccc(N2C(=O)C3CCCCC3C2=O)c1 (stereo unspecified) | i | 3.1 | · | ·
CCc1cc2cc(C(=O)N3CCN(c4ccccc4)CC3)sc2s1 | i | · | · | ·
Cn1c2ccccc2c(=O)c2cc(C#CC3(O)CCCCC3)ccc21 | i | 1.1 | · | ·
Cc1cccc(NC(=O)NNC(=O)COc2ccc3ccccc3c2)c1 | i | · | · | ·
Cc1cc(C)c(NC(=O)CCN2C(=O)c3ccccc3S2(=O)=O)c(C)c1 | i | 1.1 | · | ·
